Laboratory results published in PubChem BioAssay (NCATS).
Inconclusive results are not listed. Where a call stands in place of a potency, no number is given. Calls of active or inactive are those of the source. Calls follow the shape of the dose curve; as a rule, active = well fitted curve in the direction sought with a large enough effect; inconclusive = small, poorly fitted or top-dose-only effect, or another doubt; inactive = no such curve, though single readings can be large; an effect the other way counts as inactive or inconclusive.

Assays:
[1] = target: Calcium and integrin-binding protein 1 (Homo sapiens) (UniProt Q99828); assay: Primary qHTS for Identification of Calcium Integrin Binding Protein 1 (CIB1) Competitor (AID 1508620);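 also: GST tagged CIB1 binding a fluorescein labelled alphaIIb integrin peptide tracer; top concentration of the series differs between compounds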
Chain of Calcium and integrin-binding protein 1 (Homo sapiens) (Q99828 whole entry, looked up): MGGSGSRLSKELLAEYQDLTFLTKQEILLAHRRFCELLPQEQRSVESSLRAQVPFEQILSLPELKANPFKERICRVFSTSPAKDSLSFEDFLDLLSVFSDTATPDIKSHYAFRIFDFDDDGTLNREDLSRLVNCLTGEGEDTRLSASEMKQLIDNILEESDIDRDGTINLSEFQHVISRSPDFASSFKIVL
How it was run: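 Fluorescence polarization competition: GST-tagged CIB1 (1 uM final) preincubated with compound 15 min at room temperature, then FITC-labelled alphaIIb peptide (100 nM final) added. After 15 min at room temperature, polarization read at Ex 480/Em 540.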

[2] = Primary qHTS for small molecule stabilizers of the endoplasmic reticulum resident proteome: Secreted ER Calcium Modulated Protein (SERCaMP) assay (AID 1508630); also: potency is read from the fitted curve at half-maximal effect
How it was run: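 The SH-SY5Y reporter protocol was run at 3 concentrations up to 38.3 uM (primary) or 11 concentrations (follow-up): 16 h compound, 100 nM thapsigargin for 4 h, then extracellular luciferase luminescence.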

Structure (SMILES) | Potency [1] | Potency [2]
CNC(=O)[C@H](Cc1ccccc1)NC(=O)[C@H](CC(C)C)[C@H](CSc1cccs1)C(=O)NO | inactive | inactive
COc1ccc(-c2ccc3ncc4c(c3c2)n(-c2ccc(N3CCNCC3)c(C(F)(F)F)c2)c(=O)n4C)cn1 | inactive | inactive
NC(N)=Nc1nc(CSCCC(N)=NS(N)(=O)=O)cs1 | inactive | inactive
C#C[C@]1(O)CC[C@H]2[C@H]3CCc4cc(OC)ccc4[C@H]3CC[C@@]21C | inactive | inactive
CCN(CC)CCCCNc1nc2cc(Cl)c(Cl)cc2nc1-c1ccc(-c2cccs2)s1 | inactive | inactive
N#CC(=C1Nc2ccccc2S1)c1ccnc(OCc2ccc(CN3CCOCC3)cc2)n1 | inactive | 1490 nM (active)
CC(=O)OCC(=O)[C@@]12OC(C)(C)O[C@H]1C[C@H]1[C@@H]3C[C@H](F)C4=CC(=O)C=C[C@]4(C)[C@@]3(F)[C@@H](O)C[C@@]12C | inactive | inactive
CCOC(=O)c1c(CSc2ccccc2)n(C)c2cc(Br)c(O)c(CN(C)C)c12 | inactive | inactive
O=C(Nc1ccccc1)Nc1ccc(-c2ccc(C(=O)[C@H]3CCC[C@H]3C(=O)O)cc2)cc1 | inactive | inactive
C[C@@H](O)[C@H]1C(=O)N2C(C(=O)OCOC(=O)C(C)(C)C)=C(SC3CN(C4=NCCS4)C3)[C@H](C)[C@H]12 | inactive | inactive
COc1cc2nccc(Oc3ccc(NC(=O)Nc4cc(C)on4)c(Cl)c3)c2cc1OC | inactive | inactive
CC1CCN(c2cc(N3CCN(C)CC3)ccc2NC(=O)c2cc(C#N)c[nH]2)CC1 | inactive | inactive
N#CC(c1ccc(Cl)cc1)c1c(Cl)cc(-n2ncc(=O)[nH]c2=O)cc1Cl (configuration not stated) | inactive | inactive
Cc1ccc2c(=O)c3cccc(CC(=O)O)c3oc2c1C | inactive | inactive
Cc1cn([C@@H]2C[C@@H](O)[C@H](CO)O2)c(=O)[nH]c1=O | inactive | inactive
CCC(=O)NCC[C@@H]1CCc2ccc3c(c21)CCO3 | inactive | inactive
CN[C@@H]1CN(c2ccc3c(=O)c(C(=O)O)cn(-c4nccs4)c3n2)C[C@@H]1OC | inactive | inactive
CN(C)CCOc1ccc(-c2nc(-c3ccc4c(c3)CCC4=NO)c(-c3ccncc3)[nH]2)cc1 | inactive | inactive
CC(C)N(CCCNC(=O)Nc1ccc(C(C)(C)C)cc1)C[C@H]1O[C@@H](n2cc(Br)c3c(N)ncnc32)[C@H](O)[C@H]1O | inactive | inactive
CN(C)CCN(C)C(=O)c1ccc(NC(=O)Nc2ccc(-c3nc(N4CCOCC4)c4ccn(CC(F)(F)F)c4n3)cc2)cc1 | inactive | inactive
CN1CC(=O)N2C(Cc3c([nH]c4ccccc34)[C@H]2c2ccc3c(c2)OCO3)C1=O (some centres not stated) | inactive | inactive

Structure (SMILES) | Potency [1] | Potency [2]
Cc1ccc(NC(=O)c2ccc(CN3CCN(C)CC3)cc2)cc1Nc1nc(-c2cccnc2)cs1 | inactive | inactive
C#CCN(C)CC1=Cc2ccccc2Oc2ccccc21 | inactive | inactive
Cc1[nH]c(C=C2C(=O)Nc3ccc(S(=O)(=O)N(C)c4cccc(Cl)c4)cc32)c(C)c1C(=O)N1CCN(C)CC1 | inactive | inactive
CN1[C@H]2CC[C@H]1CC(OC(=O)c1c[nH]c3ccccc13)C2 (some centres not stated) | inactive | inactive
CCCCn1c(=O)n(Cc2ccccc2F)c(=O)c2[nH]c(Cc3ccc(NC(C)=O)cc3)nc21 | inactive | inactive
C[C@]12C=CC(=O)C=C1CC[C@@H]1[C@@H]2[C@@H](O)C[C@@]2(C)[C@@H]1CC[C@]2(O)C(=O)CO | inactive | inactive
CC1(C)[C@H]2CC[C@]3(C)[C@@H](C(=O)C=C4[C@@H]5C[C@@](C)(C(=O)O)CC[C@]5(C)CC[C@]43C)[C@@]2(C)CC[C@@H]1O | inactive | inactive
CN[C@@H]1[C@@H](O)[C@@H](O[C@@H]2[C@@H](O)[C@H](O[C@H]3O[C@H](CN)[C@@H](O)[C@H](O)[C@@H]3O)[C@@H](N)C[C@@H]2NC(=O)[C@@H](O)CN)OC[C@]1(C)O | inactive | inactive
Cc1ccc(S(=O)(=O)Nc2nc3ccccc3nc2Nc2ccc3nsnc3c2)cc1 | inactive | inactive
COC(=O)N1CCN(Cc2cccc(NC(=O)Nc3ccc(C)nc3)c2F)CC1 | inactive | inactive
CN(C)CC[C@H](CSc1ccccc1)Nc1ccc(S(=O)(=O)NC(=O)c2ccc(N3CCN(Cc4ccccc4-c4ccc(Cl)cc4)CC3)cc2)cc1[N+](=O)[O-] | inactive | inactive
O=C(Nc1ccc(OC(F)(F)F)cc1)c1sccc1NCc1ccnc2ccccc12 | inactive | inactive
Cc1ccccc1C(=O)c1ccc(Nc2ccc(Br)cc2N)cc1Cl | inactive | inactive
CC(=O)OCC(=O)[C@@]1(O)CC[C@H]2[C@@H]3CCC4=CC(=O)C=C[C@]4(C)[C@@H]3[C@@H](O)C[C@@]21C | inactive | inactive
COc1cc(F)c(C(C)C)cc1-c1ccc(C(F)(F)F)cc1CN1C(=O)O[C@H](c2cc(C(F)(F)F)cc(C(F)(F)F)c2)[C@@H]1C | inactive | inactive
Cc1ccc2c(c1)C(=O)[C@]1(O)CCN(c3ccccc3)C1=N2 | inactive | inactive
Nc1ncnc2c1ncn2[C@@H]1O[C@H](CO)[C@@H](O)[C@@H]1O | inactive | inactive
CC(C)CNc1ccnc(NCc2csc(-c3ccccc3)n2)n1 | inactive | inactive
O=c1[nH]nc(OCCCc2ccc(Cl)cc2)c(NCc2cccnc2)c1Br | inactive | inactive
O=c1cc(-c2ccc(O)c(O)c2)oc2cc(O)cc(O)c12 | inactive | inactive
